Reference: the supplement of paper PMC8728848
The full list was thinned out, with the strongest signals kept by preference.

Key:
Assay in all cases: glycan array binding signal (z-score within array); higher = stronger binding
Details in all cases: glycan notation: IUPAC condensed, linker removed
[1] = target: Gal3S(b1-3)GalNAc
Procedure, shortened: (§1)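 Arrays were curated from the Consortium for Functional Glycomics database, 3228 in total, and kept only where the protein sequence was available. Binding is expressed as a within-array Z-score. This score was averaged across arrays of the same protein sequence at different concentrations or buffers and across linkers, and negative values can be read as non-binding.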

[2] = target: Gal3S6S(b1-4)GlcNAc
Procedure, shortened: as §1

[3] = target: Gal4S(b1-4)GlcNAc
Procedure, shortened: as §1

[4] = target: Gal6S(b1-4)GlcNAc
Procedure, shortened: as §1

[5] = target: GalNAc(b1-3)Gal
Procedure, shortened: as §1

[6] = target: GalNAc(b1-3)Gal(a1-6)Gal(b1-4)Glc
Procedure, shortened: as §1

[7] = target: GalNAc6S(b1-4)GlcNAc
Procedure, shortened: as §1

[8] = target: Glc(a1-4)Glc(a1-4)Glc(a1-4)Glc
Procedure, shortened: as §1

[9] = target: GlcA3S(b1-3)Gal(b1-4)GlcNAc(b1-2)Man
Procedure, shortened: as §1

[10] = target: GlcNAc(a1-3)Gal(b1-4)GlcNAc
Procedure, shortened: as §1

[11] = target: GlcNAc(a1-4)Gal(b1-4)GlcNAc
Procedure, shortened: as §1

[12] = target: GlcNAc(b1-2)[GlcNAc(b1-6)]Man(a1-6)[GlcNAc(b1-4)][GlcNAc(b1-2)Man(a1-3)]Man(b1-4)GlcNAc(b1-4)GlcNAc
Procedure, shortened: as §1

[13] = target: GlcNAc(b1-3)Fuc
Procedure, shortened: as §1

[14] = target: GlcNAc(b1-3)Gal(b1-4)GlcNAc(b1-3)Gal(b1-4)GlcNAc(b1-2)Man(a1-3)[GlcNAc(b1-3)Gal(b1-4)GlcNAc(b1-3)Gal(b1-4)GlcNAc(b1-2)Man(a1-6)]Man(b1-4)GlcNAc(b1-4)[Fuc(a1-6)]GlcNAc
Procedure, shortened: as §1

[15] = target: GlcNAc(b1-3)Gal(b1-4)GlcNAc(b1-3)Gal(b1-4)GlcNAc(b1-3)Gal(b1-4)GlcNAc(b1-2)[GlcNAc(b1-3)Gal(b1-4)GlcNAc(b1-3)Gal(b1-4)GlcNAc(b1-3)Gal(b1-4)GlcNAc(b1-6)]Man(a1-6)[GlcNAc(b1-3)Gal(b1-4)GlcNAc(b1-3)Gal(b1-4)GlcNAc(b1-3)Gal(b1-4)GlcNAc(b1-2)Man(a1-3)]Man(b1-4)GlcNAc(b1-4)[Fuc(a1-6)]GlcNAc
Procedure, shortened: as §1

[16] = target: Kdn(a2-3)Gal(b1-3)GlcNAc
Procedure, shortened: as §1

[17] = target: Man(a1-2)Man(a1-3)[Man(a1-2)Man(a1-6)]Man
Procedure, shortened: as §1

[18] = target: Neu5Ac(a2-3)Gal
Procedure, shortened: as §1

[19] = target: Neu5Ac(a2-3)Gal(b1-3)GalNAc6S
Procedure, shortened: as §1

[20] = target: Neu5Ac(a2-3)Gal(b1-4)GlcNAc(b1-2)Man
Procedure, shortened: as §1

[21] = target: Neu5Ac(a2-3)Gal(b1-4)GlcNAc(b1-3)Gal
Procedure, shortened: as §1

[22] = target: Neu5Ac(a2-3)Gal(b1-4)GlcNAc(b1-3)Gal(b1-4)GlcNAc(b1-2)Man(a1-3)[Neu5Ac(a2-3)Gal(b1-4)GlcNAc(b1-3)Gal(b1-4)GlcNAc(b1-2)Man(a1-6)]Man(b1-4)GlcNAc(b1-4)GlcNAc
Procedure, shortened: as §1

[23] = target: Neu5Ac(a2-3)Gal(b1-4)GlcNAc(b1-3)GalNAc
Procedure, shortened: as §1

[24] = target: Neu5Ac(a2-3)Gal(b1-4)GlcNAc6S
Procedure, shortened: as §1

[25] = target: Neu5Ac(a2-3)Gal(b1-4)[Fuc(a1-3)]GlcNAc(b1-6)[Neu5Ac(a2-3)Gal(b1-3)]GalNAc
Procedure, shortened: as §1

[26] = target: Neu5Ac(a2-6)Gal(b1-4)GlcNAc(b1-3)Gal(b1-4)GlcNAc(b1-3)Gal(b1-4)GlcNAc(b1-2)Man(a1-3)[Neu5Ac(a2-6)Gal(b1-4)GlcNAc(b1-3)Gal(b1-4)GlcNAc(b1-3)Gal(b1-4)GlcNAc(b1-2)Man(a1-6)]GalNAc
Procedure, shortened: as §1

[27] = target: Neu5Ac(a2-6)Gal(b1-4)GlcNAc6S
Procedure, shortened: as §1

[28] = target: Neu5Ac(a2-8)Neu5Ac
Procedure, shortened: as §1

[29] = target: Neu5Ac(a2-8)Neu5Ac(a2-3)Gal(b1-4)GlcNAc
Procedure, shortened: as §1

[30] = target: Neu5Ac(a2-8)Neu5Ac(a2-3)[GalNAc(b1-4)]Gal(b1-4)Glc
Procedure, shortened: as §1

B1: SspB A3vp1 (Streptococcus gordonii), Q54186 (protein)
chain: MTNEADYQAKLAAYQTELARVQKANADAKATYEKAVEDNKAKNAAIKAENEEIKQRNAVAKTDYEAKLAKYEADLAKYKKEFAAYTAALAEAESKKKQDGYLSEPRSQSLNFKSEPNAIRTIDSSVHQYGQQELDALVKSWGISPTNPDRKKSRAYSYFNAINSNNTYAKLVLEKDKPVDVTYTGLKNSSFNGKKISKVVYTYTLKETGFNDGTKMTMFASSDPTVTAWYNDYFTSTNINVKVKFYDEEGQLMNLTGGLVNFSSLNRGNGSGAIDKDAIESVRNFNGRYIPISGSSIKIHENNSAYADSSNAEKSLGARWNTSEWDTTSSPNNWYGAIVGEITQSEISFNMASSKSGNIWFAFNSNINAIGVPTKPVAPTAPTQPMYETEKPLEPAPVAPSYENEPTPPVKTPDQPEPSKPAAALEHHHHHH
With B1 the “glycan array binding signal (z-score)” value [1] was 0.06, the “glycan array binding signal (z-score)” value [2] was -0.52 and the “glycan array binding signal (z-score)” value [3] was 0.061. The “glycan array binding signal (z-score)” value [4] was -0.624, the “glycan array binding signal (z-score)” value [5] was 0.001 and the “glycan array binding signal (z-score)” value [6] was 0.652. The “glycan array binding signal (z-score)” value [7] was -0.623, the “glycan array binding signal (z-score)” value [8] was -0.964 and the “glycan array binding signal (z-score)” value [9] was -1.19. For the same binder, the “glycan array binding signal (z-score)” value [10] was -0.25, the “glycan array binding signal (z-score)” value [11] was -0.84 and the “glycan array binding signal (z-score)” value [12] was -0.233. For the same binder, the “glycan array binding signal (z-score)” value [13] was -0.426, the “glycan array binding signal (z-score)” value [14] was 1.62 and the “glycan array binding signal (z-score)” value [15] was -0.133. The “glycan array binding signal (z-score)” value [16] was -0.933, the “glycan array binding signal (z-score)” value [17] was -0.889 and the “glycan array binding signal (z-score)” value [18] was -0.167. For the same binder, the “glycan array binding signal (z-score)” value [19] was -0.287, the “glycan array binding signal (z-score)” value [20] was 1.88 and the “glycan array binding signal (z-score)” value [21] was -0.803. For the same binder, the “glycan array binding signal (z-score)” value [22] was 3.69, the “glycan array binding signal (z-score)” value [23] was -0.47 and the “glycan array binding signal (z-score)” value [24] was -0.678. The “glycan array binding signal (z-score)” value [25] was 5.21, the “glycan array binding signal (z-score)” value [26] was 1.36 and the “glycan array binding signal (z-score)” value [27] was -0.165. For the same binder, the “glycan array binding signal (z-score)” value [28] was -0.582, the “glycan array binding signal (z-score)” value [29] was -1.25 and the “glycan array binding signal (z-score)” value [30] was -0.166.
